For 21 compounds, outcome, max response and Potency results are on record in PubChem BioAssay (NCATS).

Several values for one entry are separate records, joined by “and”; a condition that tells them apart may be missing. Identical values can stand only once. Records with an inconclusive call do not appear. Unmarked numbers belong to inactive results. Activity calls are given as the source filed them. The call rests on the fitted dose curve; in most records, active means well fitted inhibition curve with a large enough effect; inconclusive means small, poorly fitted or top-dose-only effect; inactive means flat fitted curve, though single readings scatter.

The test system of one assay is CRL-7250. The assay is described as follows: Cytotoxic Profiling of Annotated Libraries Using Quantitative High-Throughput Screening (AID 1296008). Further: potency means the concentration at half of the fitted maximal effect. On max response: on the % scale 0 is the no-effect control and ±100 the full control effect. The settings on record: Five cell lines viability, CellTiter-Glo ATP luminescence, 48-72 h; max response: active compounds read low. In outline: (§1)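 Cytotoxicity was measured as CellTiter-Glo ATP luminescence, read after 10 min at room temperature. Compound treatment of the cells lasted 48 or 72 hr at 37 degrees Celsius in a qHTS format.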
Background: In ATP-based viability assays light output follows the ATP content of the culture.

The test system of the next assay is HEK293. Described as above. The settings on record: Five cell lines viability, CellTiter-Glo ATP luminescence, 48-72 h; max response: active compounds read low. The method, boiled down:
as §1

The test system of assay [1] is HaCat. Described as above. The settings on record: Five cell lines viability, CellTiter-Glo ATP luminescence, 48-72 h; max response: active compounds read low. In outline:
as §1

In a further assay the test system is KB-3-1. Described as above. The settings on record: Five cell lines viability, CellTiter-Glo ATP luminescence, 48-72 h; max response: active compounds read low. In outline:
as §1

For a further assay, the system named is NIH3T3. Described as above. The settings on record: Five cell lines viability, CellTiter-Glo ATP luminescence, 48-72 h; max response: active compounds read low. The method, boiled down: as §1
For assay [2], the system named is HACAT. Kind of assay: qHTS assay to identify novel small-molecules to repurpose for Merkel cell carcinoma treatment (AID 1296009). The settings on record: MCC and control cell lines, CellTiter-Glo viability, 72 h; at 44.8 µM (top of the series) unless noted. In outline: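 After compound transfer in DMSO, plates were kept 72 hr at 37 degree celsius. Luminescent ATP signal from CellTiter-Glo served as viability measure, normalized against DMSO and no-cell controls.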
Further: nearly all actives have a fitted effect of over 60% in size.

Regarding `OC[C@H]1OC(O)C[C@@H](O)[C@H]1O` (stereo not given in full), the compound was classed as inactive in the assay on CRL-7250, in the assay with HEK293, with HaCat [1], in the assay with NIH3T3 and in the assay on HACAT [2]. In addition, in the assay on KB-3-1, the max response is 2.18%.

On to `NC1=N[C@H]2[C@H](CS[C@H]2CCCCC(=O)O)N1`, for which the result in the assay with CRL-7250, in the assay on HaCat [1] and with KB-3-1 was inactive. Besides, the max response in the assay with HEK293 is -4.7%; in the assay on NIH3T3, -0.4%. Besides, the outcome in the assay on HACAT [2] was “inactive [at 17.4 µM]”.

As to `C=C(C)[C@@H]1CC[C@]2(C)CC[C@]3(C)[C@H](CC[C@@H]4[C@@]5(C)CC[C@H](O)C(C)(C)[C@H]5CC[C@]43C)[C@@H]12`, the values for the max response with CRL-7250 and with KB-3-1 were -9.28% and 8.9%, respectively. Besides, the compound was classed as inactive in the assay with HEK293, in the assay on HaCat [1], in the assay on NIH3T3 and in the assay with HACAT [2].

Regarding `OC[C@@H](O)[C@@H](O)[C@H](O)[C@@H](O)CO`, the max response in the assay with CRL-7250 is 0.947%; with HEK293, 2.06%; in the assay on NIH3T3, -2.12%. Besides, the compound was classed as inactive in the assay with HaCat [1], in the assay with KB-3-1 and with HACAT [2].

On to `CC(C)(C)[C@H](NC(=O)c1ccc(N)c(Cl)c1)C(=O)N1CCC[C@@H]1C(=O)N[C@H](C#N)CC(=O)O`, for which the outcome in the assay with CRL-7250, in the assay with HaCat [1] and in the assay on NIH3T3 was inactive. Moreover, the max response with HEK293 was -9.49%; in the assay on KB-3-1, 5.36%. For the same compound, the outcome in the assay on HACAT [2] was “inactive [at 4.96 µM]”.

In the case of `CC(C=CC=C(C)C=CC1=C(C)CCCC1(C)C)=CC=CC=C(C)C=CC=C(C)C=CC1=C(C)CCCC1(C)C`, the max response with CRL-7250 is -6.98%; in the assay with HEK293, -0.757%; in the assay on KB-3-1 it was 8.98%; with NIH3T3 it was -4.98%. Besides, the call in the assay with HaCat [1] and in the assay on HACAT [2] was inactive.

As to `CN(N=O)C(=O)N[C@H]1C(O)OC(CO)[C@@H](O)[C@H]1O` (stereo not given in full), the max response is -3.47% in the assay on CRL-7250, -7.38% with HEK293, 2.81% in the assay on KB-3-1 and -17.4% with NIH3T3. Further, the outcome in the assay on HaCat [1] and in the assay on HACAT [2] was inactive.

As for `CC1(C)CC(O)CC(C)(C)N1[O]`, the outcome with CRL-7250, in the assay on HEK293, with HaCat [1] and in the assay on HACAT [2] was inactive. Moreover, the figures for the max response in the assay with KB-3-1 and in the assay with NIH3T3 were 7.14% and -4%, respectively.

Turning to `C[C@H]1C[C@H]2[C@@H]3CCC4=CC(=O)C=C[C@]4(C)[C@@H]3C(=O)C[C@]2(C)[C@@]1(O)C(=O)CO`, the figures for the max response in the assay on CRL-7250, in the assay on HEK293 and in the assay with KB-3-1 were -3.73%, 3.81% and 4.3%, respectively. The outcome in the assay with HaCat [1], in the assay with NIH3T3 and with HACAT [2] was inactive.

Take `C=C1C[C@@]2(O)O[C@@]3(C[C@H]2C(C)C)[C@H](C)CC[C@H]13`: the max response is -11.2% in the assay on CRL-7250, 0.867% with HEK293 and 2.78% in the assay on NIH3T3. The outcome in the assay with HaCat [1], with KB-3-1 and with HACAT [2] was inactive.

Take `CC1(C)O[C@@H]2C[C@H]3[C@@H]4CCC5=CC(=O)C=C[C@]5(C)[C@@H]4[C@@H](O)C[C@]3(C)[C@]2(C(=O)CO)O1`: the max response was -21.1% in the assay on CRL-7250 and -5.4% in the assay on NIH3T3. Besides, the compound was called inactive in the assay on HEK293, in the assay with HaCat [1], in the assay with KB-3-1 and with HACAT [2].

For the compound `CN1C(C(=O)Nc2ccccn2)=C(O)c2sc(Cl)cc2S1(=O)=O`, the compound was called inactive with CRL-7250, in the assay on HEK293, with HaCat [1] and with HACAT [2]. Also, the max response in the assay on KB-3-1 was 3.99%; in the assay with NIH3T3 it was -1.3%.

Take `CC(Oc1ccc(O)cc1)(P(=O)(O)O)P(=O)(O)O`: the results for the max response in the assay with CRL-7250, with KB-3-1 and with NIH3T3 were 3.19%, -8.06% and -5.52%, respectively. The outcome with HEK293, in the assay on HaCat [1] and with HACAT [2] was inactive.

Turning to `Cc1cc(-c2nnc3n2CCCCC3)c(C)n1-c1ccccc1`, the max response in the assay with CRL-7250 was -6.3%; in the assay on HEK293, -6.24%; in the assay with KB-3-1 it was -0.0627%; in the assay with NIH3T3 it was 1.52%. The compound was called inactive in the assay on HaCat [1] and in the assay with HACAT [2].

Consider `C[C@H](O)[C@@H]1C(=O)N2C(C(=O)O)=C(S[C@@H]3CN[C@H](CNS(N)(=O)=O)C3)[C@@H](C)[C@@H]12`, for which the max response in the assay on CRL-7250 was 4.32%; in the assay with HEK293, 0.869%. For the same compound, the call in the assay with HaCat [1], in the assay with KB-3-1, in the assay with NIH3T3 and in the assay on HACAT [2] was inactive.

Consider `Cc1coc2c1C(=O)C(=O)c1c-2ccc2c(C)cccc12`, for which the max response in the assay with CRL-7250 is -23.2%; with HEK293, -8.46%; in the assay on NIH3T3, -4.31% and -4.38%. The compound was called inactive in the assay with HaCat [1], in the assay on KB-3-1 and with HACAT [2].

For the compound `CCCc1nc(C(C)(C)O)c(C(=O)O)n1Cc1ccc(-c2ccccc2-c2nn[nH]n2)cc1`, the compound was classed as inactive with CRL-7250, in the assay with HEK293, in the assay with HaCat [1], in the assay on NIH3T3 and with HACAT [2]. The max response in the assay with KB-3-1 was 0.595%.

Regarding `CC(C(C)N1CC(=O)NC(=O)C1)N1CC(=O)NC(=O)C1` (stereo not given), the call with CRL-7250 was inactive. For the same compound, the Potency in the assay on HEK293 was 1660 nM (active). In addition, in the assay with KB-3-1, the max response was -3.89%.

On to `CCN(CC)CCNC(=O)c1c(C)[nH]c(C=C2C(=O)Nc3ccc(F)cc32)c1C`, for which the Potency is 340 nM (active) with CRL-7250, 270 nM (active) in the assay on HEK293 and 2150 nM (active) in the assay on KB-3-1.

For the compound `CCN(CC)CCCCNc1ncc2c(n1)N(C)C(=O)N(c1c(Cl)c(OC)cc(OC)c1Cl)C2`, the Potency in the assay on CRL-7250 is 14800 nM (active); with HEK293, 2090 nM (active). Moreover, the max response with KB-3-1 was -30%.

Regarding `COc1cc(C(=O)NC2CCN(C)CC2)ccc1Nc1ncc2c(n1)N(C1CCCC1)CCC(=O)N2C(C)C`, the max response was -17.1% in the assay on CRL-7250 and -42.1% in the assay on HaCat [1]. Also, the Potency in the assay on HEK293 was 8330 nM (active); in the assay on NIH3T3, 1320 nM (active).
